{"source": "PubChem BioAssay (NCATS)", "key": {"Furin (Homo sapiens)": {"target": "Furin (Homo sapiens) (UniProt P09958)", "sequence (P09958 whole entry, looked up)": "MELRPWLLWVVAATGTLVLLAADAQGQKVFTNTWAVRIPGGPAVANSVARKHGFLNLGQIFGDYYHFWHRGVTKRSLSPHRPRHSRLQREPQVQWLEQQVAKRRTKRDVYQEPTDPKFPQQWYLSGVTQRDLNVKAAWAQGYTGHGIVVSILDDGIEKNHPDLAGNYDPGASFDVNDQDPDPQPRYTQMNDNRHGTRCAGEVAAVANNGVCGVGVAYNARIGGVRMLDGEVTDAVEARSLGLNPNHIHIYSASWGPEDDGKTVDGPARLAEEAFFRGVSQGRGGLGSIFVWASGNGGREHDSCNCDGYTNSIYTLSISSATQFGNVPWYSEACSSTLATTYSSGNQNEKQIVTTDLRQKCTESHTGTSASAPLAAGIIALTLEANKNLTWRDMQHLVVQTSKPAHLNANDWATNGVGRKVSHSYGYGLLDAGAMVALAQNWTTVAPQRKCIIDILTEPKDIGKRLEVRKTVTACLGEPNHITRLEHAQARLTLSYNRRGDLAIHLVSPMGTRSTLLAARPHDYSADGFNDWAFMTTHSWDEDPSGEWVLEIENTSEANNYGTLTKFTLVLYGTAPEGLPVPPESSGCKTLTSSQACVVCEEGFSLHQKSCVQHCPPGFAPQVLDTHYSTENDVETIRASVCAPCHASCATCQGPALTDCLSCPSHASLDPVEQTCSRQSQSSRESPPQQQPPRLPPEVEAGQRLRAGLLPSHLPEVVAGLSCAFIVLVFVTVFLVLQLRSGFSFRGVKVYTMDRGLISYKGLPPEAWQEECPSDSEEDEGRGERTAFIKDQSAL", "assay": "Furin counterscreen qHTS for Zika virus inhibitors (AID 1347149);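 note: fluorescence gain from furin cutting a BOC-RVRR-AMC peptide substrate over 15 min; top concentration of the series differs between compounds; nearly all actives have a fitted effect of over 70% in size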", "method_in_brief": "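Counterscreen measures cleavage of 2 microM BOC-RVRR-AMC, below its ~15 microM Km, by 5 nM full-length human furin at pH 7.0 after a 15-min compound preincubation. Inhibition derives from the 15-min fluorescence increase at 37C.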"}, "[1]": {"system": "Zika virus NS2B-NS3 protease (unlinked complex)", "assay": "Confirmatory screen GU AMC qHTS for Zika virus inhibitors (AID 1347153); note: nearly all actives have a fitted effect of over 70% in size", "method_in_brief": "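Noncovalent NS2B hydrophilic domain/NS3 protease complex (25 nM) in 10 mM Tris-HCl pH 8.0, 0.01% Tween 20 was preincubated 15 min at room temperature with compounds. Then 10 µM AMC substrate (Km 18.3 µM) was added; fluorescence was read over 15 min and fitted to a 4-parameter Hill equation.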"}, "[2]": {"assay": "Tertiary RLuc qRT-PCR qHTS assay for Zika virus inhibitors (AID 1347169); note: nearly all actives have a fitted effect of over 55% in size; note: potency is the fitted concentration of half-maximal effect", "method_in_brief": "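Vero cells (1,000/well) infected with recombinant ZIKV-RLuc (Cambodian) at MOI 1-2 after compound addition, 48-72 hrs at 37 degrees C. Live-cell Renilla luciferase substrate added; luminescence read after 1-1.5 hrs.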"}, "[3]": {"system": "Zika virus NS2B-NS3 protease (unlinked)", "assay": "Optimization of GU AMC qHTS for Zika virus inhibitors: Unlinked NS2B-NS3 protease assay (AID 1347151); note: series mostly up to about 52 µM; nearly all actives have a fitted effect of over 80% in size", "method_in_brief": "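Noncovalent NS2B hydrophilic domain–NS3 protease complex (25 nM final) in 10 mM Tris-HCl pH 8.0, 0.01% Tween 20; AMC substrate, room temperature 15 min (~20% conversion); fluorescence change normalized, 4-parameter Hill fit.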"}, "[4]": {"assay": "Vero cells viability qHTS for Zika virus inhibitors (AID 1347167)", "method_in_brief": "(§1)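 Luminescent ATP readout (CellTiter Glo) after 30 min at 37 degrees C gives viability; cells in DMEM + 4% FBS were treated 24 to 48 hours with compound, following overnight attachment.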"}, "[5]": {"assay": "HepG2 cells viability qHTS for Zika virus inhibitors (AID 1347168)", "method_in_brief": "as §1"}, "[6]": {"assay": "ZIKV-mCherry secondary qHTS for Zika virus inhibitors (AID 1347158)", "method_in_brief": "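This orthogonal imaging screen measured ZIKV-mCherry infection of Vero cells exposed to compound, MOI 1, 48-72 h. Percent infection came from segmented nuclei scored mCherry-positive above 3 SD of negative controls.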"}, "[7]": {"system": "Zika virus NS2B-NS3 protease (linked construct)", "assay": "384 well plate NINDS Rhodamine confirmatory qHTS for Zika virus inhibitors (AID 1347164)", "method_in_brief": "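Linked NS2B-NS3 protease (final 5, 30 or 60 nM) preincubated ~15 minutes with compounds, then 10 microM Ac-LKRR-Rhodamine 110 added. Fluorescence (485/538 nm) read after 25 minutes at room temperature, normalized to no-enzyme and no-inhibitor controls.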"}}, "note": "Results filed as inconclusive are left out. Where a call stands in place of a potency, no number is given. A number with no mark means an inactive call. Active and inactive are the calls of the source. Calls come from the whole dose curve; as a rule, active = well fitted curve in the direction sought with a large enough effect; inconclusive = small, poorly fitted or top-dose-only effect, or another doubt; inactive = no such curve, though single readings can be large; an effect the other way counts as inactive or inconclusive.", "data": [{"smiles": "O=C(O)c1ccc(-c2ccc(C(F)(F)F)cc2)cc1", "values": [{"measurement": "Potency", "setting": "Furin (Homo sapiens)", "value": "inactive"}, {"measurement": "Potency", "setting": "[1]", "value": "inactive"}, {"measurement": "Potency", "setting": "[2]", "value": "inactive"}]}, {"smiles": "CCOc1ccc(C2C(=O)N(C3CCCCC3)CC(=O)N2Cc2ccc(F)cc2)cc1OC", "note": "(stereo not drawn)", "values": [{"measurement": "Potency", "setting": "Furin (Homo sapiens)", "value": "inactive"}, {"measurement": "Potency", "setting": "[3]", "value": "inactive"}, {"measurement": "Potency", "setting": "[4]", "value": "inactive"}, {"measurement": "Potency", "setting": "[5]", "value": "inactive"}, {"measurement": "Potency", "setting": "[2]", "value": "8.29 µM (active)"}]}, {"smiles": "O=C(O)c1cccc(-c2cccc(C(F)(F)F)c2)c1", "values": [{"measurement": "Potency", "setting": "Furin (Homo sapiens)", "value": "inactive"}, {"measurement": "Potency", "setting": "[1]", "value": "inactive"}, {"measurement": "Potency", "setting": "[6]", "value": "inactive"}, {"measurement": "Potency", "setting": "[7]", "value": "501 µM (active)"}]}, {"smiles": "Cc1c(NS(=O)(=O)c2ccccc2)cc(C(C)C)c(O)c1S(=O)(=O)c1ccc(Cl)cc1", "values": [{"measurement": "Potency", "setting": "Furin (Homo sapiens)", "value": "inactive"}]}]}
